The target in assay [1] is Vitamin D3 receptor (Homo sapiens) (UniProt P11473). The assay is described as follows: qHTS for Inhibitors of the vitamin D receptor (VDR): Hit Validation in Primary Screen (AID 602199). Note: potency is the fitted concentration of half-maximal effect. To be noted: VDR-coactivator inhibition assay, qHTS confirmation. The gist of the method: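 Fluorescence polarization (Ex 620/Em 688 nm) of Alexa 647-SRC2-3 peptide with 800 nM VDR and 5 uM LG19078. Compounds at several concentrations, 2 h at room temperature.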
(In general: In qHTS, concentration-response curves come from the screen itself.)

Assay [2] has the same target. The assay is described as follows: qHTS for Inhibitors of the vitamin D receptor (VDR): Hit Validation using a Fluorescein Assay (AID 602200). Note: potency is the fitted concentration of half-maximal effect. To be noted: VDR-coactivator binding, fluorescein fluorescence polarization. The gist of the method: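 Fluorescence polarization: 1.5 uM VDR-LBD, 5 uM LG19078 and 5 nM fluorescein-labeled SRC2-3 peptide (final) with compounds, 2 h at room temperature. Read at Ex 495/Em 520 nm; peptide-only wells served as control.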

Assay [3] shares this target. The assay is described as follows: qHTS for Inhibitors of the vitamin D receptor (VDR): Hit Validation using a Beta-Lactamase Assay (AID 602202). Note: potency is the fitted concentration of half-maximal effect. Summed up: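 Stably transfected HEK293 cells expressing VDR-GAL4 DNA-binding domain fusion with UAS-driven beta-lactamase reporter, activated by agonist LG190178; compounds incubated 18 h, then FRET beta-lactam substrate 2 h; cleaved substrate read at 447 nm emission.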

For assay [4], the target named is Cytochrome P450 2D6 (Homo sapiens) (UniProt P10635). The assay is described as follows: Cytochrome P450 family 2 subfamily D member 6 (CYP2D6) small molecule antagonists: luciferase biochemical (cell-free) qHTS assay (AID 1645840; active = well fitted curve in the direction sought with a large enough effect in the repeat runs; an effect the other way counts as inactive or inconclusive; note: % is set by controls: 0 for no effect and ±100 for the full control effect; nearly all actives have a fitted effect of over 55% in size). The gist of the method:
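P450-Glo CYP2D6 system: proluciferin substrate converted by enzyme to luciferin, read by luminescence proportional to activity. Enzyme-substrate mix with compound 10 min at room temperature, then NADPH regeneration 1 h before detection reagent.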

Assay [5] has as its target Cytochrome P450 2C9 (Homo sapiens) (UniProt P11712). In words: Cytochrome P450 family 2 subfamily C member 9 (CYP2C9) small molecule antagonists: luciferase biochemical (cell-free) qHTS assay (AID 1645842; active = well fitted curve in the direction sought with a large enough effect in the repeat runs; an effect the other way counts as inactive or inconclusive; note: potency is the fitted concentration of half-maximal effect; nearly all actives have a fitted effect of over 55% in size). The gist of the method:
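P450-Glo CYP2C9 system: proluciferin substrate with enzyme in mix containing 0.4% BSA, 10 min at room temperature, then NADPH regeneration solution added and incubated 1 h at 37C. Detection reagent stopped reaction; luminescence read after 20 min as RLU.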

The target in assay [6] is Cytochrome P450 3A4 (Homo sapiens) (UniProt P08684). The assay is described as follows: qHTS Assay for Inhibitors and Substrates of Cytochrome P450 3A4 (AID 884). For activity change, negative = inhibition: % is set by controls: 0 for no effect and ±100 for the full control effect. Note: nearly all actives have a fitted effect of over 50% in size. Note: potency is the fitted concentration of half-maximal effect. The gist of the method: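 Luminescent readout of luciferin produced by CYP3A4 (20 nM) dealkylation of Luciferin-PPXE, 25 uM (its KM). NADPH-driven reaction ran 60 min at RT after 10 min compound preincubation; data scaled to 57 uM ketoconazole as 100% inhibition.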

For assay [7] the target is unchanged. In words: qHTS Assay for Activators of Cytochrome P450 3A4 (AID 885). Note: nearly all actives have a fitted effect of over 65% in size. The gist of the method:
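Activators are scored by enhanced luminescence from CYP3A4 conversion of luciferin-PPXE (25uM, equal to KM) to luciferin, after 60 min at RT with an NADPH-regenerating system.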

A short description of assay [8]: Confirmation and Secondary Assay for Modulators of Hemoglobin Beta Chain Splicing at IVS2 654 locus (AID 910).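 Note: HeLa cells stably carrying EGFP split by mutant beta-globin IVS2-654 intron; % of control where 0% means no effect.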 The gist of the method: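 HeLa cells stably expressing EGFP interrupted by β-globin IVS2-654 intron, seeded overnight in Opti-MEM/2% FCS, then treated 2 days at 37 °C. Restored splicing read as total peak GFP intensity per well by laser scanning cytometry (488 nm excitation, 500–520 nm emission); 500 nM antisense PNA as control.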

Assay [9] can be described thus: Confirmation and Secondary Assay for Modulators of Hemoglobin Beta Chain Splicing at IVS2 705 locus (AID 930).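 Note: HeLa cells stably expressing the EGFP-705 splicing reporter; GFP fluorescence per well restored by corrected splicing of the IVS2-705 intron in EGFP; % of control where 0% means no effect.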 Summed up:
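HeLa IVS2-705 EGFP reporter cells, 500/well, compound 2 d at 37C; correct splicing yields fluorescent EGFP. Control: 500 nM antisense PNA. Read-out: total peak GFP intensity.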

Assay [10] in a line: qHTS Assay for Lipid Storage Modulators (AID 1519; calls by dose curve; for activity change, negative = inhibition: % is set by controls: 0 for no effect and ±100 for the full control effect). To be noted: Drosophila S3 cells, BODIPY lipid droplet/cell ratio, laser cytometry, cells loaded with oleic acid; for activity change, negative = inhibition: at 57.5 µM (top of the series). Summed up:
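Cells seeded at 5,000 per well were treated with compounds over a concentration series and loaded with oleic acid (400 uM, as added). Lipid droplet fluorescence (488 nm excitation, 500-530 nm channel) was read by laser-scanning cytometry and normalized to 20 uM Triacsin C.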

The target of assay [11] is Ubiquitin carboxyl-terminal hydrolase 1 (Homo sapiens) (UniProt O94782). In words: Inhibitors of USP1/UAF1: Pilot qHTS (AID 504865).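 Note: rhodamine fluorescence freed from ubiquitin-rhodamine substrate followed over time; top concentration of the series differs between compounds; % is set by controls: 0 for no effect and ±100 for the full control effect; nearly all actives have a fitted effect of over 35% in size.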 The gist of the method: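 In 50mM HEPES pH 7.8 containing 0.5mM EDTA, 1mM TCEP, 0.1 mg/ml BSA and 0.01% Tween-20, 1nM USP1/UAF1 is exposed to compound for 15 min, then Ub-Rho (150nM final) is added and fluorescence is read over time.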
Where [12] appears, read: measured here: cell count channel max response.
Where [13] appears, read: measured here: lipid channel max response.

SMILES strings stand for the structures. Values joined by “and” are separate entries in the source; they are usually repeats but may differ in a detail not shown here. Identical values can stand only once. Records with an inconclusive call do not appear. This is one part of the list. Active and inactive are the calls of the source. Unless noted, calls come from the whole dose curve; as a rule, active = well fitted curve in the direction sought with a large enough effect; inconclusive = small, poorly fitted or top-dose-only effect, or another doubt; inactive = no such curve, though single readings can be large; an effect the other way counts as inactive or inconclusive.

The source of these data is PubChem BioAssay (NCATS).

Vitamin D3 receptor (Homo sapiens), sequence (P11473 whole entry, looked up): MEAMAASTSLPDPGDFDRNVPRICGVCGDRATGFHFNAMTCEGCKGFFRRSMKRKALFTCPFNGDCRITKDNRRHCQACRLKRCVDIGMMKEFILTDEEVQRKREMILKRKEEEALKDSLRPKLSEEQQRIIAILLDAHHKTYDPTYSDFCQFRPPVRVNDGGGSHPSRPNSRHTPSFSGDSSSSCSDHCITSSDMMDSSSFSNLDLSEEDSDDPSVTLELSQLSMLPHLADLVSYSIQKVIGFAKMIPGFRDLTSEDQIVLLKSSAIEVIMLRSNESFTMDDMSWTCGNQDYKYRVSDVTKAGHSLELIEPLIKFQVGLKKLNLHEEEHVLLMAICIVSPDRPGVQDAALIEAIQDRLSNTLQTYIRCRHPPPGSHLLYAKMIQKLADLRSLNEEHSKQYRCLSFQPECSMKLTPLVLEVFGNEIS
Ubiquitin carboxyl-terminal hydrolase 1 (Homo sapiens), sequence (O94782 whole entry, looked up): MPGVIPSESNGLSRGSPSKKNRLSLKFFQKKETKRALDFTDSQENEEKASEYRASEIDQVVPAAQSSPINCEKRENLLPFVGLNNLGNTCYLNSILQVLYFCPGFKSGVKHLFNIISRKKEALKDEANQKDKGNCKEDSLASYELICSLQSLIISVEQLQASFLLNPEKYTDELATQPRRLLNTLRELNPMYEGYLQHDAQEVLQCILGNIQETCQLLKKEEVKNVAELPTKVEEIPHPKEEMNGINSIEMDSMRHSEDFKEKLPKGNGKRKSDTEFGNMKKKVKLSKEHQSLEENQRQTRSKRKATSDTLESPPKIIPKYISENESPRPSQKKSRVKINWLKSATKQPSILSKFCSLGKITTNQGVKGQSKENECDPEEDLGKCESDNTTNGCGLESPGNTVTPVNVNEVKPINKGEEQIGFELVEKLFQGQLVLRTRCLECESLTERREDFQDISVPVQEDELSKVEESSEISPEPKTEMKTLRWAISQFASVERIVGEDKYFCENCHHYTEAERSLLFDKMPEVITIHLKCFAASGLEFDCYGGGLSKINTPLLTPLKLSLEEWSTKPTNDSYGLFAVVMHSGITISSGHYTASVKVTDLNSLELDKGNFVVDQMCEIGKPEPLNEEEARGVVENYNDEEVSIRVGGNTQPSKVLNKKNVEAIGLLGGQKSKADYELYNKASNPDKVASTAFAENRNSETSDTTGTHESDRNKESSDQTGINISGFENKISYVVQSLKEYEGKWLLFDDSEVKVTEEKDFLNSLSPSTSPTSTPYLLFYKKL
Cytochrome P450 3A4 (Homo sapiens), sequence (P08684 whole entry, looked up): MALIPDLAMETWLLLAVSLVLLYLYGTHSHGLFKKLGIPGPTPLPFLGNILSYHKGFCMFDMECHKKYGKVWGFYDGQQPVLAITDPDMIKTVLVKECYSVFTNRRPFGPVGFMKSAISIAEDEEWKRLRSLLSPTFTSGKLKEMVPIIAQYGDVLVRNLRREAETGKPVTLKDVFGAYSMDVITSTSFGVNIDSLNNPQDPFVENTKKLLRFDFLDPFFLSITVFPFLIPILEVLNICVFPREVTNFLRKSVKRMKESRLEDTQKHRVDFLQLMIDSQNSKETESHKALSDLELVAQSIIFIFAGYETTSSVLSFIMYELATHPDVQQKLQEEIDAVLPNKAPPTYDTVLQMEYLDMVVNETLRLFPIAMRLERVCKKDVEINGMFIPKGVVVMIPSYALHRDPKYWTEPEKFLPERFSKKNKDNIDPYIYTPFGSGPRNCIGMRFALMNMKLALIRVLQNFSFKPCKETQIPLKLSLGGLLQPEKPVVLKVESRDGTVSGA
Cytochrome P450 2D6 (Homo sapiens), sequence (P10635 whole entry, looked up): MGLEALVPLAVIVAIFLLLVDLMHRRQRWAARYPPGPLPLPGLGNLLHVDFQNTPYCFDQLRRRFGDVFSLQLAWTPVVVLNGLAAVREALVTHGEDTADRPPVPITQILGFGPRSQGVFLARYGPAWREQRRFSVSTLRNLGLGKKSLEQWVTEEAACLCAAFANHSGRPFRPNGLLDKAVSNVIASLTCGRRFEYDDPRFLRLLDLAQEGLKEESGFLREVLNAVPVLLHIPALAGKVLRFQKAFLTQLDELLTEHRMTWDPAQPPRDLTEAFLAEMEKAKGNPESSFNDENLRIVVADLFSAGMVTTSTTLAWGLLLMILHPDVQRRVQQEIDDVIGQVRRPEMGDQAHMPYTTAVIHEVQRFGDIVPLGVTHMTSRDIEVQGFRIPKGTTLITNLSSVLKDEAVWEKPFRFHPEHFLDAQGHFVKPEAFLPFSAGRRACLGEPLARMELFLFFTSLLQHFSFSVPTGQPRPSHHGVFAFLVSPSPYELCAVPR
Cytochrome P450 2C9 (Homo sapiens), sequence (P11712 whole entry, looked up): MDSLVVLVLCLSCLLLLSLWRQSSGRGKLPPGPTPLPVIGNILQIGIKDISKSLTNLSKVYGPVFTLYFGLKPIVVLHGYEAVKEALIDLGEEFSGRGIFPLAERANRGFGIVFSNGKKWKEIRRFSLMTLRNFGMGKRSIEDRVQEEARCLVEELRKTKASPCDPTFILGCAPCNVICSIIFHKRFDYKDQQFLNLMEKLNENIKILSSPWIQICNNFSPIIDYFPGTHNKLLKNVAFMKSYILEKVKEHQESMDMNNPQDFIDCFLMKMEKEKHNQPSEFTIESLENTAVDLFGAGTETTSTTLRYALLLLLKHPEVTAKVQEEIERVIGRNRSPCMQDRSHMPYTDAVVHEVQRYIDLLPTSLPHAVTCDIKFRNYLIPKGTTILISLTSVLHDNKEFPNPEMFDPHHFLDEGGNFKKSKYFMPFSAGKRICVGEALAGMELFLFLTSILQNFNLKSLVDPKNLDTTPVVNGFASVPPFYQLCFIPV

On to `COc1ccccc1-c1cc(C(F)(F)F)nc(S(=O)(=O)CCCC(=O)Nc2ccc(F)cc2F)n1`, for which the Potency is 4.47 µM (active) in assay [1], 8.91 µM (active) in assay [2] and 18.4 µM (active) in [3].

As to `CCOC(=O)c1ccc(NC(=O)CSc2nc3c([nH]c4ccccc43)c(=O)n2C)cc1`, the Potency entry in [4] was “inactive”. Also, the Potency in [5] is 3.01 µM (active).

Regarding `CC(=O)Oc1cc(OC(C)=O)c2c(c1)OC(c1ccc(OC(C)=O)c(OC(C)=O)c1)C(OC(C)=O)C2` (stereo not drawn), the Potency in assay [6] was 31.6 µM (active). For the same compound, the Potency entry in assay [7], in [8] and in assay [11] was “inactive” each time. Further, the call in assay [9] was inactive. Moreover, the activity change, negative = inhibition in assay [10] is 6.42% (inactive) and -10.2% (inactive). The max response is 0.329% and -6.77% in assay [10] (setting [12]); 6.69% and -15% in [10] (setting [13]).

As for `N=c1ccn2c(n1)OC1C(O)C(CO)OC12` (stereo not drawn), the Potency entry in assay [6], in assay [8] and in [11] was “inactive” throughout. Besides, the activity change, negative = inhibition in assay [10] was 3.87% (inactive) and 5.45% (inactive). Besides, the max response in assay [10] (setting [12]) is 0.631% and 1.94%; in assay [10] (setting [13]) it was 7.88% and 22.5%.

For `Nc1ccn(C2OC(CO)C(O)C2O)c(=O)n1` (stereo not drawn), the Potency result in assay [8] is “inactive”. The activity change, negative = inhibition in assay [10] is 2.01% (inactive) and 0.795% (inactive). For the same compound, the max response in [10] (setting [12]) was -9.2% and 5.05%; in assay [10] (setting [13]), -5.62% and 10.3%.
